{
  "source": "PubChem BioAssay (NCI)",
  "note": "About 83,000 compounds went through this panel and 20% of them were active in at least one assay; those are over-represented in the sample as a whole.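 Values shown are percent growth following 48 h exposure of cells in 96-well plates to a single concentration of compound; below 10 was considered active.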 Calls of active or inactive are those of the source.",
  "data": [
    {"test_system": "KM12 colon", "experiment": "NCI-60 one-dose screen, 48 h (100 = growth as untreated, 0 = no growth, -100 = all killed)", "conditions": "10 µM unless noted", "protocol": "Growth inhibition of the KM12 human tumor cell line is measured as a screen for anti-cancer activity. Cells are grown in 96 well plates and exposed to the test compound for 48 hours. Compounds are tested at a single concentration, which is 10^-5 M for most compounds. The reported endpoint is percent growth (GI% or GIPRCNT), where numbers from 0 - 100% represent growth inhibition, and numbers from -100% - 0 represent cell death. For example, a value of 40 represents 60% growth inhibition. A value of 0 means no net growth occurred over the course of the experiment. A value of -40 indicates 40% of cells at the beginning of the experiment died by the end of the experiment. A value of -100 means all cells are dead at the end of the experiment.\nNCI-60 Human Tumor Cell Lines Screen was performed using the standard one-dose NCI protocol, which is described in more detail at https://dtp.cancer.gov/discovery_development/nci-60/default.htm.\nCompounds with GIPRCNT values below 10 were considered active. Activity score was based on GIPRCNT using the following formula: […]\nScore is 0 for GIPRCNT values of 100 or above, 50 for GIPRCNT values of 0, and 100 for GIPRCNT values of -100.", "values": [
      {"smiles": "CC/C=C\\C/C=C\\C[C@H]1C/C=C2/C(=O)C=C[C@H]2C/C=C\\CCC(=O)O1", "growth": "-34.5% (active)"},
      {"smiles": "O=C(O)c1ccc(-n2c(=O)c3ccccc3c3ccccc3c2=O)cc1", "growth": "104% (inactive)"},
      {"smiles": "CCNC(=O)CCCCC(=O)c1c(C)[nH]c(/C=C2\\N=C(c3ccc[nH]3)C=C2OC)c1C", "growth": "-56.9% (active)"},
      {"smiles": "CCOP(=O)(CCN1CCN(CCCCCOc2cc3c(cc2OC)C(=O)N2CCC[C@H]2C=N3)CC1)OCC", "growth": "111% (inactive)"},
      {"smiles": "COc1cc(NC(=O)CCl)ccc(=O)c1", "growth": "89.6% (inactive)"},
      {"smiles": "COC(=O)c1cc(-c2cccs2)c(C#N)c(N)c1C#N", "growth": "108% (inactive)"},
      {"smiles": "O=C(Nc1cccc(C(F)(F)F)c1)Nc1ccc(OCc2nnc(-c3ccccc3)o2)c(F)c1", "growth": "12.2% (inactive)"},
      {"smiles": "COc1cc(OC)c(C(=O)/C=C/c2cccc(C(F)(F)F)c2)c(OC)c1", "growth": "11% (inactive)"},
      {"smiles": "CC(=O)c1cc(C(=O)c2ccc3c(c2)Sc2ccccc2N3)c2cc(C)ccn12", "growth": "5.18% (active)"},
      {"smiles": "O=C(C[N+](=O)[O-])c1ccc(Cl)cc1", "growth": "109% (inactive)"},
      {"smiles": "COc1ccc(OC)c(NC(=O)c2cc(S(=O)(=O)N3CCc4ccccc43)ccc2OC)c1", "growth": "111% (inactive)"},
      {"smiles": "O=C(NCCCN1CCN(CCCNC(=O)C2CCCCC2)CC1)C1CCCCC1", "growth": "104% (inactive)"},
      {"smiles": "O=C(CNC(=O)c1cccc2ccccc12)Nc1ccccc1Oc1ccccc1", "growth": "9.93% (active)"},
      {"smiles": "C[C@]12CC[C@@H]3c4cc(O)c(O)cc4CC[C@H]3[C@@H]1CC[C@@H]2O", "growth": "74.5% (inactive)"},
      {"smiles": "O=[N+]([O-])c1cccc(-c2cc(-c3cc(Br)ccc3O)[nH]n2)c1", "growth": "12.5% (inactive)"},
      {"smiles": "Cc1ccc(OCCn2c(C)nn(-c3ccc(Cl)cc3)c2=O)cc1", "growth": "117% (inactive)"},
      {"smiles": "CCCCCCCCCCCCOB(OCCCCCCCCCCCC)OCCCCCCCCCCCC", "growth": "102% (inactive)"},
      {"smiles": "CCn1c(=O)c2c(=O)c3c4c(oc3oc2c2ccccc21)C(=O)c1ccccc1C4=O", "growth": "86.6% (inactive)"},
      {"smiles": "C=CCn1c(C)nc2ccc(Nc3nc(Nc4ccc(F)cc4)nc4ccccc34)cc21", "growth": "36.6% (inactive)"},
      {"smiles": "O=S(=O)(NCCCNc1cc(-c2cn(-c3ccccc3)nc2-c2cccc(O)c2)ccn1)c1ccc(Cl)cc1", "growth": "12.5% (inactive)"},
      {"smiles": "CC[C@H](C)[C@H]1NC(=O)[C@@H](N[C@](C)(O)[C@@H](N)CC(C)C)[C@@H](C)OC(=O)[C@H](Cc2ccc(OC)cc2)N(C)C(=O)[C@@H]2CCCN2C(=O)[C@H](CC(C)C)NC(=O)[C@@H](C)C(=O)[C@H](C(C)C)OC(=O)C[C@@H]1O", "growth": "-14.8% (active)"},
      {"smiles": "Clc1cccc(Cl)c1Cn1c(-c2cncs2)nc2ccccc21", "growth": "80.5% (inactive)"},
      {"smiles": "c1ccc([P+](CCC[P+](c2ccccc2)(c2ccccc2)c2ccccc2)(c2ccccc2)c2ccccc2)cc1", "growth": "45.5% (inactive)"},
      {"smiles": "O=C(Nc1ccc(I)cc1)c1cc([N+](=O)[O-])ccc1O", "growth": "21% (inactive)"},
      {"smiles": "COc1ccc(-c2nc(-c3nc4ccc(F)cc4[nH]3)cc3c2[nH]c2ccccc23)cc1", "growth": "23.4% (inactive)"},
      {"smiles": "COc1ccc(/C=C2\\CCCC3=C2NC(C)=NC3c2ccc(OC)c(OC)c2)cc1OC", "note": "(stereo not given)", "growth": "6.19% (active)"},
      {"smiles": "CNC(C)=O", "growth": "106% (inactive)"},
      {"smiles": "O=C(Nc1cccc(Cl)c1)c1cc([N+](=O)[O-])ccc1O", "growth": "43.1% (inactive)"},
      {"smiles": "COc1cc(C2C=C(C)N=C3SC=CN32)cc(OC)c1OC", "note": "(stereo not given)", "growth": "111% (inactive)"},
      {"smiles": "Cn1c(C(N)=O)cc2c1-c1nc(NC3CCCCC3)ncc1CCC2", "growth": "104% (inactive)"},
      {"smiles": "Clc1nc(-c2cccnc2)nc2sc3c(c12)CCCCCC3", "growth": "116% (inactive)"},
      {"smiles": "COC(=O)CCCCCCN=Cc1c(O)c(O)c(C(C)C)c2cc(C)c(-c3c(C)cc4c(C(C)C)c(O)c(O)c(C=NCCCCCCC(=O)OC)c4c3O)c(O)c12", "growth": "18.2% (inactive)"},
      {"smiles": "COc1cc(Br)c(OC)cc1Br", "growth": "76.3% (inactive)"},
      {"smiles": "Cc1ccc2nc(SCn3nnc4ccccc4c3=O)[nH]c2c1", "growth": "161% (inactive)"},
      {"smiles": "Clc1ccc2c(c1)NC1(CCSc3ccccc31)n1nccc1-2", "note": "(stereo not given)", "growth": "102% (inactive)"},
      {"smiles": "CCCCCCCN(CCCCCCC)C(=N)c1ccc(OC)c2ccccc12", "growth": "-84.3% (active)"},
      {"smiles": "C=CCOc1cccc(/C=C/C(=O)c2sc(Nc3cccnc3)nc2C)c1", "growth": "24% (inactive)"},
      {"smiles": "COC(=O)c1ccc(C)cc1", "growth": "108% (inactive)"},
      {"smiles": "COc1ccc(-c2nnc(COc3ccc(NS(=O)(=O)c4ccc(OC)cc4)cc3F)o2)cc1", "growth": "73.4% (inactive)"},
      {"smiles": "CCCC1OC(c2ccc(C(C)C)cc2)OCC1CC", "note": "(stereo not given)", "growth": "107% (inactive)"}
    ]}
  ]
}
